Casp7 inh: caspase-7 (human) inhibition, allosteric or competitive | Potency, µM (series often up to 57.5 µM), without a hit: top-dose activity change, negative = inhibition, usual class: inhibitors | 0.02% of 75,000 active | recombinant caspase-7, Ac-DEVD-AFC fluorescence rate; active = well fitted inhibition curve with a large enough effect in the main read-out, with a control signal flat, not every such curve was filed as active; inconclusive = small, poorly fitted or top-dose-only effect, or a change in a side signal; note: % of control where 0% means no effect
15-hLO-2 inh: blocks human 15-lipoxygenase 2 activity. O15296. purified 15hLO-2, xylenol orange hydroperoxide absorbance. Potency, µM (titrated, usually from 57.1 µM), for the others: top-dose activity change, negative = inhibition, actives largely listed as inhibitors. 0.56% of 110,000 active; note: % is set by controls: 0 for no effect and ±100 for the full control effect; nearly all actives have a fitted effect of over 60% in size
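Read-out: hydroperoxide product oxidises ferrous iron, measured as xylenol orange complex via the 573-to-405 nm absorbance ratio after 30 min. Reaction: 50 nM enzyme, 15 min compound preincubation, 45 uM arachidonic acid, 90 min RT, Hepes pH 7.5 with Triton X-100.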
TSHR agonist: TSH receptor (human) agonism; P16473; HEK293-CNG-TSHR cells (CNG channel as cAMP sensor), membrane potential dye, cAMP; Potency, µM (series often up to 57.1 µM), for the others: at the top dose activation, most hits filed as activators; 0.48% of 73,000 active; AID 926; active = well fitted activation curve with a large enough effect in the main read-out, with a control signal flat, not every such curve was filed as active; inconclusive = small, poorly fitted or top-dose-only effect, or a change in a side signal; inactive = no such curve, though single readings can be large or run the other way; % of control where 0% means no effect;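 note: the control signal comes from parental cells without the receptor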
Target sequence (P16473 whole entry, looked up): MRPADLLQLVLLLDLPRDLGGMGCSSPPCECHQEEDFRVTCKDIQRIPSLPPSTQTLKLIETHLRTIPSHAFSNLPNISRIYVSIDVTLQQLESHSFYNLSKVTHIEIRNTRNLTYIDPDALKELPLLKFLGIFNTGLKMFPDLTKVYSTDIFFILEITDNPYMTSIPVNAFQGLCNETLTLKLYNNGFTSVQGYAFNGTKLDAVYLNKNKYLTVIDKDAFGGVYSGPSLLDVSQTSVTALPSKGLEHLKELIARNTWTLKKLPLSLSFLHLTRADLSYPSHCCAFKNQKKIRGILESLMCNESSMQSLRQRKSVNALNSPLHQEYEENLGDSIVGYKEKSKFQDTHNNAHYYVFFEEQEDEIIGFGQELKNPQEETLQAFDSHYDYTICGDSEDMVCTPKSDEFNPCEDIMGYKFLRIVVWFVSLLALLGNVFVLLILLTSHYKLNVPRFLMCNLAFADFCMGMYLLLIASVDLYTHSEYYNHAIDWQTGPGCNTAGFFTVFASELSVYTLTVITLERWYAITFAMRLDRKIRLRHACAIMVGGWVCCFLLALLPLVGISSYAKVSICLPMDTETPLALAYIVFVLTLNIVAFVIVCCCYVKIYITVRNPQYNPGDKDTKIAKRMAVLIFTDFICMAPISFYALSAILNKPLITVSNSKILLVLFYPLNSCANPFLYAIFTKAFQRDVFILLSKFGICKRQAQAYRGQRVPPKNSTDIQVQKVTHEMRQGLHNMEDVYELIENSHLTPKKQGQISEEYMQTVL
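cAMP rise detected as CNG-channel membrane depolarization by fluorescent dye (emission 590 nm), 30 min after compound, following 60 min dye loading containing 100 uM RO 20-1724 at room temperature. Cells: TSHR/CNG HEK 293, with parental CNG HEK 293 as control.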
HEK293 cAMP ctrl: counter-screen for TSHR agonists: cAMP increase in parental HEK293. parental HEK293 CNG cAMP sensor, membrane potential fluorescence. Potency, µM (highest dose often 57.1 µM), without a hit: top-dose activation, actives largely listed as activators. 2.5% of 73,000 active. AID 938; note: % of control where 0% means no effect; nearly all actives have a fitted effect of over 55% in size
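Parental HEK 293 cells stably expressing a cAMP-gated CNG channel were loaded with membrane potential dye containing 100 uM RO 20-1724 for 60 min. Compound added for 30 min; depolarization read as fluorescence intensity at 590 nm.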
15-hLO inh: inhibitors of human 15-lipoxygenase (ALOX15). P16050. 1.4% of 74,000 active. purified 15hLO-1, xylenol orange hydroperoxide absorbance. Potency, µM (series often up to 57.1 µM), inactives show top-dose activity change, negative = inhibition, hits mostly inhibitors; note: % is set by controls: 0 for no effect and ±100 for the full control effect; nearly all actives have a fitted effect of over 55% in size
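Compounds were preincubated 15 min at room temperature with 40 nM purified human enzyme (25 mM Hepes pH 7.5, 0.01% Triton X-100); 50 uM arachidonic acid reacted 6 min. Fe-xylenol orange detection, 30 min, absorbance ratio 573/405 nm.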
Casp1 inh: allosteric or competitive inhibitors of human caspase-1. Caspase-1 enzyme, Ac-WEHD-AFC fluorogenic rate. Potency, µM (top dose mostly 57.5 µM), without a hit: at the top dose activity change, negative = inhibition, most hits filed as inhibitors. 0.03% of 75,000 active. AID 900. P29466;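 note: plate controls were vehicle for no effect and no substrate for full effect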
Numbers without * were called inactive; ? = inconclusive; . = no result given; ! = a repeat was not active; [ ] = dose if it differs, or a comment. Shown are actives, neighbours in structure and some others; about 3% of the full set was active somewhere. Unless noted, calls come from the whole dose curve; as a rule, active = well fitted curve in the direction sought with a large enough effect; inconclusive = small, poorly fitted or top-dose-only effect, or another doubt; inactive = no such curve, though single readings can be large; an effect the other way counts as inactive or inconclusive. Potency is the fitted concentration of half-maximal effect.

SMILES	Casp7 inh	15-hLO-2 inh	TSHR agonist	HEK293 cAMP ctrl	15-hLO inh	Casp1 inh
Cc1[nH]c2ccccc2c1Cc1nnc(SCC(=O)NCc2ccco2)o1	?	-6%	4%	4%	13µM*	.
COc1cccc(-c2ccc3ncnc(Nc4ccccc4)c3c2)c1	-10%	55%	?	20µM*	11%	-9%
Nc1nc(Nc2ccccc2)nc2c1ncn2[C@@H]1O[C@@H](CO)[C@H](O)[C@@H]1O	2%	5%	4%	-3%	6%	2%
Cc1ccc(NC2c3ncccc3C(=O)N2c2ccccc2C)cc1C (stereo not drawn)	-6%	?	.	3%	25µM*	-4%
CCC/C=C(\CCC)C(NS(=O)(=O)c1ccc(Cl)cc1)c1ccc(C(=O)OC)cc1 (stereo not drawn)	-3%	-3%	.	22%	.	1%
O=C(NC1CCCC1)C(c1cccs1)N(Cc1ccco1)C(=O)Cn1nnc(-c2cccs2)n1 (stereo not drawn)	-1%	3%	?	20µM*	-9%	-3%
COc1ccc(CCn2c(C)cc(C(=O)CSc3nnc(N)s3)c2C)cc1	0%	-1%	?	25µM*	12%	-1%
N[C@@H](C(=O)O)[C@H](O)C(=O)O	.	.	10%	2%	.	.
CC(C)(C)n1nnnc1C(c1cccs1)N(Cc1ccccc1)Cc1ccco1 (stereo not drawn)	-1%	-17%	?	16µM*	-13%	0%
Cc1cc(C(=O)COc2cccc(-n3cnnn3)c2)c(C)n1-c1ccccc1	-3%	-3%	?	25µM*	-14%	-2%
CNC[C@H](O)[C@H](O)[C@H](O)[C@H](O)CO	0%[25.7 µM]	4%[25.6 µM]	-1%[25.6 µM]	-5%[25.6 µM]	5%[25.6 µM]	-3%[25.7 µM]
CCOC(=O)c1cnc2c(C(=O)OC)cccc2c1NCc1ccco1	-5%	2%	11%	-1%	-10%	-9%
COC(=O)c1ccc(Cn2cnc3c(cnn3-c3ccc(C)c(C)c3)c2=O)o1	-5%	.	?	3.2µM*	-9%	-2%
COC(=O)CCCOc1ccc(Cl)cc1Cl	0%	-10%	.	.	1%	2%
CC(C)c1ccc(O)c(N)c1	.	5µM*	.	.	.	.
CN(C)S(=O)(=O)c1cccc(-c2nnc(-c3ccccc3)o2)c1	.	7%	.	.	.	.
COc1ccc(-c2n[nH]c(C)c2-c2ccc(Cl)cc2)c(O)c1	.	-1%	.	.	.	.
CC(=O)N1CC[C@H]2CC(=O)CC[C@@]21C	.	0%[0.0915 µM]	.	.	.	.
COc1cc(CNc2ccc(C)c(C)c2)cc(OC)c1OC	-3%	?	?	?	10µM*	-1%
Cc1ccc2[nH]c(=O)c(C(c3nnnn3CC3CCCO3)N3CCCc4ccccc43)cc2c1 (stereo not drawn)	-7%	-11%	-8%	1%	1.3µM*	-7%
O=c1cc(CNC2CCCCC2)c2ccccc2[nH]1	0%	-6%	21%	18%	?	-2%
O=c1[nH]ncc2c3ccccc3n(Cc3ccc(F)cc3)c12	-1%	7%	16µM*	5%	-11%	2%
Cc1ccc(NS(=O)(=O)c2ccc(NC(=O)c3ccc(Br)o3)cc2)c(C)c1	1%	-3%[11.4 µM]	?	?	16µM*	0%
Cc1c(NS(=O)(=O)c2cccs2)c(=O)n(-c2ccccc2)n1C	1%	4%	4%	13%	6%	1%
CC(C)(C)n1nnnc1C(c1ccccn1)N(Cc1ccccc1)Cc1ccc(Cl)cc1 (stereo not drawn)	.	4%	.	.	.	.
SMILES	Casp7 inh	15-hLO-2 inh	TSHR agonist	HEK293 cAMP ctrl	15-hLO inh	Casp1 inh
Cn1c(=O)c(-c2ccc(F)cc2)nc2cnc(OCc3ccccc3)nc21	?	-3%	12%	2%	-2%	.
Cc1noc(C)c1CSc1nc2ccccc2c(=O)n1-c1ccccc1	-2%	-5%	?	10µM*	-26%	-3%
O=C(c1ccco1)N1CCC2(CC1)CCN(c1ccncc1)CC2	-1%	-3%	-1%	6%	5%	-2%
CCOC(=O)CN(C(=O)Cn1nnc2ccccc21)C(C(=O)NCCOC)c1ccccc1 (stereo not drawn)	1%	-5%	-1%	7%	5%	1%
N#CCc1ccccc1[N+](=O)[O-]	1%	0%	0%	6%	-7%	-1%
O=C(O)c1ccccc1NS(=O)(=O)c1ccc(F)c(Cl)c1	0%	.	-5%	0%	0%	-1%
Cc1nc(N2CCC(C)CC2)c2oc3ccccc3c2n1	-2%	24%	?	25µM*	-23%	-2%
O=C(NCc1ccco1)C(c1ccc(F)cc1)N(CC1CCCO1)C(=O)Cn1nnc2ccccc21 (stereo not drawn)	-1%	1%	18%	16%	1%	2%
CC(=O)O[C@H]1CC[C@@]2(C)C(=CC[C@@H]3[C@@H]4CC[C@H](c5cc(C(F)(F)F)n(C(C)=O)n5)[C@]4(C)CC[C@@H]32)C1	-1%[11.5 µM]	-6%[11.4 µM]	3%[11.4 µM]	9%[11.4 µM]	-2%[11.4 µM]	3%[11.5 µM]
Cc1ccccc1N=C(N)Nc1ccccc1C	0%	18%	?	16µM*	?	1%
CC1(C)CC(=O)C2=C(C1)OC1=C(C(=O)CC(C)(C)C1)C2c1ccc(O)cc1O	-8%	?	-6%[11.4 µM]	-9%[11.4 µM]	3.2µM*	-9%
O=c1cnc2cnc(Oc3ccccc3)nc2n1Cc1ccc(F)cc1	-4%	-13%	?	?	-24%	-6%
O=C(NCCN1CCCC1)c1ccc(Cc2nc3ccccc3[nH]2)cc1	2%	.	-2%	-9%	-4%	-3%
O=C(CN(c1ccccc1)S(=O)(=O)c1ccccc1[N+](=O)[O-])NN=C1CCCCCCC1	.	2%	.	.	.	.
Cc1cc(C)c(-c2cc([C@H](C)O/N=C3/[C@H]4OC4[C@@H](O)[C@H]4[C@H]3CCn3c(=O)n(-c5ccccc5)c(=O)n34)on2)c(C)c1 (stereo partly drawn)	-5%[11.5 µM]	.	-12%[11.4 µM]	16%[11.4 µM]	1%[11.4 µM]	-8%[11.5 µM]
Cc1cccc(OCC(=O)Nc2ccccc2N2CCN(C(=O)C(C)C)CC2)c1C	-1%	-9%	?	1.6µM*	-2%	0%
O=C(c1csnn1)N1CCC[C@@]2(CCN(c3ccccc3)C2)C1	-3%	-11%	-4%	8%	-11%	-3%
COCCn1c(=O)c(-c2ccccc2)nc2cnc(N3CCN(C)CC3)nc21	?	-5%	4%	11%[0.457 µM]	0%	.
NC(=O)CNCCC(c1ccccc1)c1ccccc1	-1%	42%	?	?	20µM*!	0%
CCc1ccc(C2C(C#N)=C(N)SC(N)=C2C#N)s1	?	?	24%	18%	10µM*	?

High-throughput results (PubChem BioAssay)
